Results on four compounds are retold here after PubChem BioAssay (EPA / NIEHS).

Common to all, as to conditions: mRNA level, 48 h; actives raise or lower the signal
Read-out in test [1]: Cytochrome P450 7A1 (Homo sapiens) (UniProt P22680)
As to the kind of experiment: LTEA_HepaRG_CYP7A1: Life Technologies and Expression Analysis (LTEA) Assay for Cytochrome P450 7A1 (CYP7A1) using HepaRG (AID 2283496). The essentials:
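HepaRG cells plated 48 h, then switched to serum-free induction medium and exposed in duplicate for 48 h to 8-point half-log series from 100 uM in 0.5% DMSO. CYP7A1 mRNA by qRT-PCR (TaqMan), normalized to ACTB/GAPDH/POLR2A; bidirectional fit versus DMSO.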

Read-out in test [2]: Glutathione S-Transferase (GSTA2), GSTA2 (gene 2939)
As to the kind of experiment: LTEA_HepaRG_GSTA2: Life Technologies and Expression Analysis (LTEA) Assay for Glutathione S-Transferase (GSTA2) using HepaRG (AID 2283497). The essentials: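 Human HepaRG cells, plated 48 h, then exposed in serum-free induction medium for 48 h to eight half-log concentrations up to 100 uM in 0.5% DMSO, duplicate. GSTA2 mRNA by qRT-PCR, normalized to ACTB/GAPDH/POLR2A; bidirectional fit versus DMSO.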

Read-out in test [3]: growth arrest and DNA damage 45 (GADD45G), GADD45G (gene 10912)
As to the kind of experiment: LTEA_HepaRG_GADD45G: Life Technologies and Expression Analysis (LTEA) Assay for growth arrest and DNA damage 45 (GADD45G) using HepaRG (AID 2283499). The essentials: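 Differentiated human HepaRG cells in serum-free induction medium were exposed for 48 h to 8 half-log concentrations up to 100 uM in 0.5% DMSO, in duplicate. GADD45G mRNA was measured by TaqMan qRT-PCR, normalised to ACTB, GAPDH and POLR2A, and fitted bidirectionally against DMSO.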

Read-out in test [4]: Glutamate-cysteine ligase regulatory (GCLM), GCLM (gene 2730)
As to the kind of experiment: LTEA_HepaRG_GCLM: Life Technologies and Expression Analysis (LTEA) Assay for Glutamate-cysteine ligase regulatory (GCLM) using HepaRG (AID 2283500). A digest of the protocol: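 Differentiated HepaRG cells exposed 48 h in serum-free induction medium to eight half-log concentrations up to 100 uM (0.5% DMSO). GCLM mRNA by TaqMan qRT-PCR, normalized to ACTB, GAPDH and POLR2A; bidirectional fit versus DMSO.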

Read-out in test [5]: Glutathione S-transferase M3 (GSTM3), GSTM3 (gene 2947)
As to the kind of experiment: LTEA_HepaRG_GSTM3: Life Technologies and Expression Analysis (LTEA) Assay for Glutathione S-transferase M3 (GSTM3) using HepaRG (AID 2283501). The essentials:
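Differentiated HepaRG cells in serum-free induction medium were exposed in duplicate for 48 h to 8 half-log concentrations up to 100 uM in 0.5% DMSO. GSTM3 mRNA was measured by TaqMan qRT-PCR, normalized to ACTB/GAPDH/POLR2A, and fitted bidirectionally versus DMSO.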

Read-out in test [6]: Heat shock 70 kDa protein 1 (HSPA1A), gene 3303
As to the kind of experiment: LTEA_HepaRG_HSPA1A: Life Technologies and Expression Analysis (LTEA) Assay for Heat shock 70 kDa protein 1 (HSPA1A) using HepaRG (AID 2283502). A digest of the protocol: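 Human HepaRG cells in serum-free induction medium were exposed in duplicate for 48 h to 8 half-log concentrations, highest 100 uM, in 0.5% DMSO. HSPA1A mRNA read by TaqMan qRT-PCR, normalized to ACTB, GAPDH, POLR2A, fitted bidirectionally against DMSO.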

Read-out in test [7]: Hypoxia-inducible factor 1-alpha (Homo sapiens) (UniProt Q16665)
As to the kind of experiment: LTEA_HepaRG_HIF1A: Life Technologies and Expression Analysis (LTEA) Assay for Hypoxia-inducible factor 1 (HIF1A) Trancription factor using HepaRG (AID 2283503). The essentials: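 Differentiated HepaRG cells in serum-free induction medium exposed 48 h, in duplicate, to 8-point half-log series from 100 uM in 0.5% DMSO. HIF1A mRNA measured by TaqMan qRT-PCR, normalized to ACTB/GAPDH/POLR2A, fitted bidirectionally versus DMSO.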

Read-out in test [8]: 3-Hydroxy-3-Methylglutaryl-CoA Synthase 2 (HMGCS2), HMGCS2 (gene 3158)
As to the kind of experiment: LTEA_HepaRG_HMGCS2: Life Technologies and Expression Analysis (LTEA) Assay for 3-Hydroxy-3-Methylglutaryl-CoA Synthase 2 (HMGCS2) using HepaRG (AID 2283504). The essentials: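 Differentiated human HepaRG cells were exposed in duplicate for 48 h in serum-free induction medium to eight concentrations (top 100 uM, half-log steps, 0.5% DMSO). HMGCS2 mRNA was quantified by TaqMan qRT-PCR, normalised to ACTB, GAPDH and POLR2A, then fitted bidirectionally against DMSO.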

Read-out in test [9]: HGF (gene 3082)
As to the kind of experiment: LTEA_HepaRG_HGF: Life Technologies and Expression Analysis (LTEA) Assay for Hepatocyte Growth Facto (HGF) using HepaRG (AID 2283505). A digest of the protocol:
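Differentiated human HepaRG cells in serum-free induction medium were exposed in duplicate for 48 h to eight concentrations (top 100 uM, half-log steps, 0.5% DMSO). HGF mRNA was quantified by qRT-PCR, normalized to ACTB, GAPDH and POLR2A.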

Read-out in test [10]: Insulin Like Growth Factor 1 (IGF1), IGF1 (gene 3479)
As to the kind of experiment: LTEA_HepaRG_IGF1: Life Technologies and Expression Analysis (LTEA) Assay for Insulin Like Growth Factor 1 (IGF1) using HepaRG (AID 2283506). The essentials:
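Differentiated HepaRG cells in serum-free induction medium, exposed 48 h in duplicate to 8 half-log concentrations up to 100 uM in 0.5% DMSO. IGF1 mRNA by Fluidigm qRT-PCR, normalised to ACTB, GAPDH and POLR2A.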

Read-out in test [11]: Intercellular Adhesion Molecule 1 (ICAM1), ICAM1 (gene 3383)
As to the kind of experiment: LTEA_HepaRG_ICAM1: Life Technologies and Expression Analysis (LTEA) Assay for Intercellular Adhesion Molecule 1 (ICAM1) using HepaRG (AID 2283507). A digest of the protocol:
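Differentiated HepaRG cells in serum-free induction medium were exposed in duplicate for 48 h to eight half-log concentrations up to 100 uM in 0.5% DMSO. Transcript levels were measured by qRT-PCR normalized to ACTB, GAPDH and POLR2A; bidirectional fits relative to DMSO.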

Read-out in test [12]: Insulin-like growth factor-binding protein 1 (IGFBP1), IGFBP1 (gene 3484)
As to the kind of experiment: LTEA_HepaRG_IGFBP1: Life Technologies and Expression Analysis (LTEA) Assay for Insulin-like growth factor-binding protein 1 (IGFBP1) using HepaRG (AID 2283508). A digest of the protocol:
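Differentiated human HepaRG cells in serum-free induction medium were exposed in duplicate for 48 h to eight concentrations, top 100 uM with half-log dilutions, in 0.5% DMSO. Transcript levels came from qRT-PCR normalised to ACTB, GAPDH and POLR2A, fitted bidirectionally against DMSO.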

Read-out in test [13]: Interleukin 6 (IL6), IL6 (gene 3569)
As to the kind of experiment: LTEA_HepaRG_IL6: Life Technologies and Expression Analysis (LTEA) Assay for Interleukin 6 (IL6) using HepaRG (AID 2283509). The essentials: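 Differentiated human HepaRG cells, plated 48 h then switched to serum-free induction medium, were exposed in duplicate for 48 h to eight half-log concentrations up to 100 uM in 0.5% DMSO. IL6 mRNA measured by qRT-PCR, normalized to ACTB/GAPDH/POLR2A.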

Read-out in test [14]: Interleukin 6 Receptor (IL6R), IL6R (gene 3570)
As to the kind of experiment: LTEA_HepaRG_IL6R: Life Technologies and Expression Analysis (LTEA) Assay for Interleukin 6 Receptor (IL6R) using HepaRG (AID 2283510). The essentials:
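Differentiated HepaRG cells, plated 48 h, then exposed in duplicate for 48 h in serum-free induction medium to 8 half-log concentrations (top 100 uM, 0.5% DMSO). IL6R mRNA measured by TaqMan qRT-PCR, normalized to ACTB/GAPDH/POLR2A; bidirectional fit vs DMSO.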

Read-out in test [15]: Potassium channel subfamily K member 1 (KCNK1), KCNK1 (gene 3775)
As to the kind of experiment: LTEA_HepaRG_KCNK1: Life Technologies and Expression Analysis (LTEA) Assay for Potassium channel subfamily K member 1 (KCNK1) using HepaRG (AID 2283511). The essentials:
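Differentiated human HepaRG cells in serum-free induction medium were exposed in duplicate for 48 h to 8 half-log concentrations up to 100 uM in 0.5% DMSO. KCNK1 mRNA was measured by TaqMan qRT-PCR, normalized to ACTB, GAPDH and POLR2A, and fitted bidirectionally versus DMSO.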

Read-out in test [16]: Keratin 19 (KRT19), KRT19 (gene 3880)
As to the kind of experiment: LTEA_HepaRG_KRT19: Life Technologies and Expression Analysis (LTEA) Assay for Keratin 19 (KRT19) using HepaRG (AID 2283512). A digest of the protocol: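 Differentiated human HepaRG cells, plated 48 h, were exposed in duplicate for 48 h in serum-free induction medium to eight half-log concentrations up to 100 uM in 0.5% DMSO. KRT19 mRNA was quantified by qRT-PCR, normalized to ACTB, GAPDH and POLR2A, and fitted bidirectionally versus DMSO.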

Read-out in test [17]: JUN Transcription Factor, JUN (gene 3725)
As to the kind of experiment: LTEA_HepaRG_JUN: Life Technologies and Expression Analysis (LTEA) Assay for JUN Transcription Factor using HepaRG (AID 2283513). A digest of the protocol:
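HepaRG cells, 48 h post-plating, exposed 48 h in serum-free induction medium to 8-point half-log series (top 100 uM, 0.5% DMSO), duplicate; mRNA by qRT-PCR (TaqMan, Fluidigm), normalized to ACTB/GAPDH/POLR2A; bidirectional fit vs DMSO.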

Read-out in test [18]: Lipoprotein lipase (LPL), LPL (gene 4023)
As to the kind of experiment: LTEA_HepaRG_LPL: Life Technologies and Expression Analysis (LTEA) Assay for Lipoprotein lipase (LPL) using HepaRG (AID 2283515). A digest of the protocol:
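Differentiated human HepaRG cells in serum-free induction medium were exposed in duplicate for 48 h to eight half-log concentrations (top 100 uM) in 0.5% DMSO. LPL mRNA was quantified by TaqMan qRT-PCR, normalized to ACTB, GAPDH and POLR2A.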

Read-out in test [19]: Lipase C (LIPC), LIPC (gene 3990)
As to the kind of experiment: LTEA_HepaRG_LIPC: Life Technologies and Expression Analysis (LTEA) Assay for Lipase C (LIPC) using HepaRG (AID 2283514). A digest of the protocol: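 Differentiated human HepaRG cells in serum-free induction medium were exposed in duplicate for 48 h to eight concentrations (top 100 uM, half-log steps, 0.5% DMSO). LIPC mRNA was quantified by TaqMan qRT-PCR, normalized to ACTB, GAPDH and POLR2A, with bidirectional fitting versus DMSO.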

Read-out in test [20]: Glutamate-cysteine ligase catalytic (GCLC), GCLC (gene 2729)
As to the kind of experiment: LTEA_HepaRG_GCLC: Life Technologies and Expression Analysis (LTEA) Assay for Glutamate-cysteine ligase catalytic (GCLC) using HepaRG (AID 2283498). A digest of the protocol:
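Differentiated human HepaRG cells, plated 48 h then switched to serum-free induction medium, were exposed in duplicate for 48 h to 8 half-log concentrations topping at 100 uM in 0.5% DMSO. GCLC mRNA was quantified by qRT-PCR against ACTB, GAPDH and POLR2A.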

Activity calls are given as the source filed them. How the source made its calls: active means hit-call score of the fitted dose curve at least 0.9, where 1 is the maximum; inactive means score below 0.9.

Chain of Hypoxia-inducible factor 1-alpha (Homo sapiens) (Q16665 whole entry, looked up): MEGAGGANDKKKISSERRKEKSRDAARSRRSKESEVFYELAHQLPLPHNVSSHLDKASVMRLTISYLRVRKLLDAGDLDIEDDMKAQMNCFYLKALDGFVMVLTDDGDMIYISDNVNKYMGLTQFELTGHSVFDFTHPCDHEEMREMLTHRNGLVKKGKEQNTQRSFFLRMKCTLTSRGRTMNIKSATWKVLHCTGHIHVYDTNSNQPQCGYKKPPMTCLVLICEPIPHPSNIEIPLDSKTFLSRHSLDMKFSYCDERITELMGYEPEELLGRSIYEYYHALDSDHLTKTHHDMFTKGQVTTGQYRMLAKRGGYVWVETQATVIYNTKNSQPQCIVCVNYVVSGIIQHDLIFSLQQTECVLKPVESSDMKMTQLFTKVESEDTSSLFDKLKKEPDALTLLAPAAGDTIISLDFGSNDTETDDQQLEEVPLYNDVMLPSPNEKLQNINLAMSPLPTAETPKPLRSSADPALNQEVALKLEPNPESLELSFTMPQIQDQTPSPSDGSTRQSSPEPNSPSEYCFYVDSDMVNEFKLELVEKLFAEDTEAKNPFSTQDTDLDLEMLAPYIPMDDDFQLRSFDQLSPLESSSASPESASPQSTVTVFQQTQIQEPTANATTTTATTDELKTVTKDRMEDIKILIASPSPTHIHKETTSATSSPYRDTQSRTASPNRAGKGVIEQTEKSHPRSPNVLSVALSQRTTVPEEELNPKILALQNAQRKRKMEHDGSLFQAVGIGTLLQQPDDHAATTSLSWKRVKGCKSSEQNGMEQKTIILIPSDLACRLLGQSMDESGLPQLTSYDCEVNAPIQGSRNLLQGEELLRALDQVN

Take `COP(=O)(NC(C)=O)SC` (stereo not drawn): the result in [1], in test [2], in test [3], in test [4], in test [5] and in [6] was inactive. The compound was classed as inactive in test [7], in test [8], in [9], in [10], in [11] and in [12]. Further, the compound was called inactive in test [13], in [14], in test [15], in test [16], in test [17] and in test [18].
For `O=C(O)c1cc(Oc2ccc(C(F)(F)F)cc2Cl)ccc1[N+](=O)[O-]`, the outcome in [1], in test [2], in test [3], in test [4], in test [6] and in test [7] was inactive. Besides, the outcome in [9], in test [11], in test [12], in test [13], in test [14] and in test [15] was inactive. In addition, the outcome in test [16], in [17] and in test [19] was inactive. Moreover, the AC50 is 50 µM (active) in test [8] and 12.6 µM (active) in test [18].
Take `COP(=O)(OC)C(O)C(Cl)(Cl)Cl` (stereo not drawn): the outcome in test [20], in test [3], in [4], in test [6], in test [8] and in [9] was inactive. For the same compound, the call in [10], in test [11], in test [12], in test [13], in test [14] and in test [15] was inactive. Also, the compound was classed as inactive in [16], in test [17] and in [18].
Consider `CCCCOC(=O)[C@@H](C)Oc1ccc(Oc2ccc(C#N)cc2F)cc1`, for which the result in [1], in test [2], in [3], in test [4], in test [6] and in test [7] was inactive. Moreover, the outcome in test [9], in [10], in test [11], in test [12], in [13] and in test [14] was inactive. For the same compound, the compound was called inactive in test [15], in [16], in [17] and in test [19]. The results for the AC50 in test [8] and in test [18] were 25.8 µM (active) and 40.4 µM (active), respectively.

The AC50 is the midpoint of the concentration-response curve, whichever way the signal moves.
